Sfp inh: qHTS Assay for Inhibitors of Bacillus subtilis Sfp phosphopantetheinyl transferase (PPTase); 4'-phosphopantetheinyl transferase ffp (Bacillus subtilis), Q9F4F7; Biochemical Sfp PPTase activity, qHTS; Potency, µM, hits mostly inhibitors; actives 3.5% (n = 310,000); AID 1490, 2009; active = well fitted curve in the direction sought with a large enough effect; inconclusive = small, poorly fitted or top-dose-only effect, or another doubt; inactive = no such curve, though single readings can be large; an effect the other way counts as inactive or inconclusive;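 also: the enzyme is Sfp with the accession as filed and its product quenches rhodamine fluorescence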
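Compounds were incubated with enzyme (final 15 nM) for 15 min at room temperature before substrate addition started the reaction. Fluorescence at 525 nm excitation, 598 nm emission was recorded immediately and after 30 minutes.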
GoLoco inh red: qHTS Assay for Inhibitors of RGS12 GoLoco Motif Activity (Red Fluorophore); Gai1:RGS12 GoLoco peptide FP, rhodamine, 10 min; AID 880, 2007; Potency, µM (titrated, usually from 61.6 µM), hits mostly inhibitors; actives 0.44% (n = 230,000); Guanine nucleotide-binding protein G(i) subunit alpha-1 (Homo sapiens), P63096; active = well fitted inhibition curve with a large enough effect, not every such curve was filed as active; inactive = no such curve, though single readings can be large or run the other way; also: nearly all actives have a fitted effect of over 30% in size
NPSR antagonist: qHTS Assay for Antagonists of the Neuropeptide S Receptor: cAMP Signal Transduction | Q6W5P4 | CHO-NPSR cells, cAMP TR-FRET, antagonist mode | Potency, µM (titrated, usually from 38.3 µM), hits mostly inhibitors | actives 1% (n = 220,000); active = well fitted curve in the direction sought with a large enough effect; inconclusive = small, poorly fitted or top-dose-only effect, or another doubt; inactive = no such curve, though single readings can be large; an effect the other way counts as inactive or inconclusive; also: nearly all actives have a fitted effect of over 50% in size
Coupling enz: qHTS Assay for Inhibitors of Fructose-1,6-bisphosphate Aldolase from Giardia Lamblia: Coupling assay counterscreen; activity change, negative = inhibition, % at 58.2 µM, hits read low; actives 0.67% (n = 290,000); coupling enzyme system counterscreen, AmpLite Red fluorescence; in the data active = activity change below about -30%
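Counterscreen lacking aldolase: glyceraldehyde-3-phosphate coupling-enzyme reagent preincubated 10 min at RT with compound (at 57.5 uM final), then substrate/coupling system with AmpLite Red added; fluorescence read at 525/598 nm after 20 min RT.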
JMJD2E inh: qHTS Assay for Inhibitors of Human Jumonji Domain Containing 2E (JMJD2E); Lysine-specific demethylase 4E (Homo sapiens), B2RXH2; JMJD2E catalytic domain, FDH-coupled NADH fluorescence (FDH is formaldehyde dehydrogenase); Potency, µM (titrated, usually from 57.1 µM), hits mostly inhibitors; actives 1.6% (n = 230,000); AID 2147, 2009; also: nearly all actives have a fitted effect of over 50% in size
ALDH1A1 block: qHTS Assay for Inhibitors of Aldehyde Dehydrogenase 1 (ALDH1A1). actives 7.3% (n = 220,000). Purified ALDH1A1, NADH fluorescence, propionaldehyde substrate. Aldehyde dehydrogenase 1A1 (Homo sapiens), P00352. Potency, µM (highest dose often 75.3 µM), usual class: inhibitors. AID 1030, 2008
Target sequence (P00352 whole entry, looked up): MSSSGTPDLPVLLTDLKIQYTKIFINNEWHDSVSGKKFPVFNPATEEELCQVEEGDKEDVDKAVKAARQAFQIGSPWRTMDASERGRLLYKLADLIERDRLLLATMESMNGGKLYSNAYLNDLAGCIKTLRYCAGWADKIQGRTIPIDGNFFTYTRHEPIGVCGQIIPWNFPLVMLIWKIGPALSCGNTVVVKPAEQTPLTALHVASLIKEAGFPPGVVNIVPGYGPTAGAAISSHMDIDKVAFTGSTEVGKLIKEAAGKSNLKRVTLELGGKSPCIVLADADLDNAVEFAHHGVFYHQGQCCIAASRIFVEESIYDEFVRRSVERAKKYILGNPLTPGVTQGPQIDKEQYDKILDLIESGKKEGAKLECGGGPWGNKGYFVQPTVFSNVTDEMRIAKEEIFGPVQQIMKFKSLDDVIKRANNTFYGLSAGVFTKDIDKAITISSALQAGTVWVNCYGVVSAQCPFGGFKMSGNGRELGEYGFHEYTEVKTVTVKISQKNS
Hits are given with their value; - = inactive; ? = inconclusive; . = no result shown; [ ] = remark or other dose. Sampled rows, rich in hits. Any-hit rate of the full collection: about 8.5%. Unless noted, calls follow the shape of the dose curve; as a rule, active = well fitted inhibition curve with a large enough effect (not every such curve was filed as active); inconclusive = small, poorly fitted or top-dose-only effect, or another doubt; inactive = no such curve, though single readings can be large or run the other way.

SMILES	Sfp inh	GoLoco inh red	NPSR antagonist	Coupling enz	JMJD2E inh	ALDH1A1 block
Cc1cc(=O)c2cc(C(=O)c3ccccc3)ccc2[nH]1	-	-	-	-	-	.
CCC(C)N1C(=O)S/C(=C/c2ccc3c(c2)n(C)c(=O)n3C)C1=O (stereo not drawn)	-	-	-	-	?	?
COc1cc(SC#N)ccc1N=Cc1c(C)[nH]n(-c2ccc(Cl)cc2)c1=O	-	-	?	-	-	2.51µM
CC(=O)[C@@H]1[C@H]2[C@H](C(=O)[C@H]3OC[C@@H]2O3)[C@H]2C=Cc3ccccc3N21	45µM	-	.	-	13µM	25µM
C[C@@H]1C(=O)O[C@H]2[C@H](O)[C@@]34[C@H]5CC(C(C)(C)C)[C@]36[C@H](OC(=O)[C@H]6O)O[C@]4(C(=O)O5)[C@@]12O (stereo partly drawn)	-	.	.	-	.	.
CCOC(=O)c1cnc(-n2nc(C)cc2C)nc1Nc1ccc(C)cc1	-	-	1.3µM	-	-	-
Clc1ccc(-c2csc(N/N=C/c3cccnc3)n2)c(Cl)c1	?	-	-	-	-	-
O=[N+]([O-])c1ccc(O)c(/C=N/n2c(-c3ccccc3)n[nH]c2=S)c1	?	.	.	-	.	.
CC(C)C[C@@H](N)C(=O)O	-	-	.	.	.	-
CCOc1ccc(N2C(=O)CC(NCCc3ccncc3)C2=O)cc1 (stereo not drawn)	-	-	-	-	-	?
O=C(CSc1nnc(-c2ccncc2)n1CC1CCCO1)Nc1cccc(O)c1 (stereo not drawn)	-	-	-	-	-	-
O=C(Cc1ccccc1)NCC(=O)OCC(=O)c1ccccc1Cl	-	-	-	-	-	?
Nc1ccc(N2CCCCC2)cc1N1CCCCC1	32µM	-	-	-	-	4µM
CCOC(=O)c1c(C)[nH]c(C)c1S(=O)(=O)NCCN1CCN(c2ccccc2F)CC1	-	.	.	-	.	.
COc1cc(C(=O)NCc2ccc3[nH]c(C)cc3c2)cc(OC)c1OC	-	-	-	-	-	-
CN(C1CCCCC1)S(=O)(=O)c1ccc(NC(=S)NC(=O)c2cccs2)cc1	-	-	?	-	-	22µM
S=C(Nc1ccc2nccnc2c1)N1CCCC1	?	-	-	-	?	-
C/C(=N\NC(=O)CSc1nc2ccccc2[nH]1)c1ccncc1	-	-	-	-	-	?
O=C(Nc1ccccc1)Nn1cnnc1	-	.	.	-	.	.
C#CC(=O)N(c1cccc(OC)c1)C(C(=O)NC1CCCC1)c1cccs1 (stereo not drawn)	-	-	3.98µM	-	-	15.8µM
CCCc1nc2ccccc2c(=O)n1/N=C/c1ccc(O)cc1	-	-	-	-	-	-
COC(=O)C1=C(C)OC(N)=C(C#N)C1c1cc2cccc(C)c2nc1Cl (stereo not drawn)	-	-	-	-	?	28.2µM
Cc1ccc(NCc2nnc(SCC(=O)Nc3cccc(O)c3)n2CC2CCCO2)c(C)c1 (stereo not drawn)	-	-	-	-	-	4µM
CO/N=C(/C(=O)N[C@@H]1C(=O)N2C(C(=O)O)=CCS[C@H]12)c1cnc(N)s1	79µM	.	.	-	.	.
COc1ccc(/C=C(\C#N)C(=O)NCCc2ccccc2)cc1OCc1ccccc1	-	-	-	-	-	?
SMILES	Sfp inh	GoLoco inh red	NPSR antagonist	Coupling enz	JMJD2E inh	ALDH1A1 block
CC(C)=CCc1c2c(c3occ(-c4ccc(O)cc4)c(=O)c3c1O)C=CC(C)(C)O2	-	-	?	-	-	25µM
Cc1ccc(NCC(=O)N=Nc2c(O)[nH]c3ccc([N+](=O)[O-])cc23)cc1	-	-	-[7.67 µM]	-31.1	?	.
Oc1ccccc1N=Nc1ccccc1O	-	-	-	-	31.6µM	-
Cc1cc(C)c(C#N)c(SCCS(=O)(=O)Cc2ccc(Cl)cc2)n1	-	-	?	-	-	5µM
CCCCCCCCCCCCCC[N+](C)(C)Cc1ccccc1	40µM	.	.	.	.	.
CC(C)N=C=NC(C)C	.	-	.	.	.	-
O=C(/C=C/c1cc[n+](CC(=O)c2ccc3cccc4c3c2CC4)cc1)c1ccc2cccc3c2c1CC3	35µM	-	-	-	?	.
COc1cc(NC(=S)N2CCN(c3ccccn3)CC2)cc(OC)c1	-	.	-	-	-	-
C/C=C\C=C/C(=O)Nc1cccc(C2=NOC3(C2)C[C@H](C(N)=O)N(C(=O)Cc2ccc([N+](=O)[O-])cc2)C3)c1 (stereo partly drawn)	13µM	-	-	-	-	.
CCOC(=O)c1cccc(NC(=O)COc2nsnc2N2CCOCC2)c1	-	.	.	-	.	.
N#CCCn1c(=O)c(-c2cccs2)nc2cnc(OCc3ccccc3)nc21	-	-	.	-	.	?
COc1ccc(NC(=O)CNS(=O)(=O)c2ccc(Cl)cc2)cc1	-	-	-	-	-	?
O=C1NC(=O)/C(=C/c2ccc(N3CCOCC3)o2)N1	32µM	-	-	-	-	.
CCOC(=O)N1CCc2c(sc3nc4n(c(=O)c23)N=C(c2ccc(OC)cc2)CS4)C1	-	-	?	-	-	.
CCNc1nc2c(c(=O)[nH]c(=O)n2C)n1CC(C)C	-	-	-	-	-	-
OCc1ccc(-c2ccc(-c3ccc(CO)s3)o2)s1	-	-	.	-	.	?
CCc1ccc(N2CSC3=C(C#N)C(c4cccs4)CC(=O)N3C2)cc1 (stereo not drawn)	2.51µM	-	-	-	?	8.91µM
c1ccc(N2CCN(Cc3ccnc4ccccc34)CC2)cc1	-	-	-	-	?	16µM
Cc1cccc(NC(=O)NCc2ccc3c(c2)cc(C)n3C)c1	50µM	-	-	-	-	-
Cc1ccc2oc(=O)n(CC(=O)OCCC(C)C)c2c1	-	-	-	-	-	.
O=C(CSc1ccc2ccccc2c1)NCCc1ccc(O)c(O)c1	25µM	-	-	-	?	25µM
Cc1ccc(NCc2nnc(SCC(=O)Nc3ncc(C)s3)n2CC2CCCO2)c(C)c1 (stereo not drawn)	-	-	?	-	-	4.5µM
COc1ccc(NC(=O)C2CCN(S(=O)(=O)c3ccc4c(c3)CC(C)N4C(C)=O)CC2)c(OC)c1 (stereo not drawn)	-	.	.	-	.	.
N#CCCN(Cc1ccccc1)C(=O)c1cccs1	-	-	-	-	-	?
CC(=O)c1cccc(NC(=O)c2ccccc2N(Cc2ccccc2)S(C)(=O)=O)c1	-	.	.	-	.	.
O=C(OCc1ccco1)c1cccnc1	-	-	-	-	-	-

Source: PubChem BioAssay
